# In ChEMBL document CHEMBL4513216, “Probing the Open Global Health Chemical Diversity Library for Multistage-Active Starting Points for Next-Generation Antimalarials” (ACS Infect Dis, 2020):
# Hit rate of the full screen: of about 69,000 compounds, about 8,600 (12%) showed an effect of 50% or more. The list comes from a sample in which strong results are over-represented; it also holds similar structures and randomly drawn compounds.
# Test system: Plasmodium berghei
# Assay: Screen against P. berghei liver stage (PbLuc), transformed with Luciferase, at 10uM
# Assay type: functional, HepG2
# Conditions: tested at 10 uM
row,Compound,INHIBITION [%]
1,COCC1COCCC12CCN(CCc1ccccc1)CC2 (stereo not drawn),2.3
2,CC(C)(C)n1ncc(NCC(O)c2ccccc2C(F)(F)F)c(Cl)c1=O (stereo not drawn),82.2
3,Cc1nc(C)n(C2CCCN(C(=O)c3ccnc(N(C)C)c3)C2)n1 (stereo not drawn),14.4
4,CCCc1cc(N2CCC(NC3CCOCC3)CC2)nc(C)n1,22.1
5,OCCC1CCN(c2ccnc3ccsc23)C1 (stereo not drawn),5.11
6,Cc1ccc2c(c1)[C@@H](CC(=O)N1CCN(C)CC1)CCO2,-12.2
7,Cn1cccc1C(=O)NC1(C(=O)NCC2CC2)CCCC1,8.38
8,CC(C)N1CCC(Cc2cc(-c3cccc(C(=O)O)c3)ncn2)CC1,23.4
9,COc1ccccc1C(=O)N1CCN(C(=O)Cc2ccccn2)CC1,-36.1
10,O=C(c1c2c(N3CCCC3)ncnc2n2ccccc12)N1CCCC1,47.4
11,CC(C)(C)c1n[nH]cc1CNC1CCC(OCC(F)(F)F)CC1 (stereo not drawn),-18.5
12,Cc1nccn1CCCN1CCCC(c2nccn2C)C1 (stereo not drawn),34.2
13,c1coc(CN2CC[C@H]3O[C@@H](COCC4CC4)CC[C@H]32)c1,53.9
14,N#Cc1cnc2ccccc2c1N1CCN(C(=O)C2CCC2)CC1,90.6
15,O=S(=O)(N1CCOCC1)N1CCCC(c2ccccn2)C1 (stereo not drawn),15.99
16,CN1CCC(NC(=O)C2CN(c3cncnc3)CCO2)CC1 (stereo not drawn),14.7
17,COCCN1CCC(CN(CC2CCCO2)C(=O)CCNC(C)=O)CC1 (stereo not drawn),-14.9
18,CNc1nc(C2CCCN2C(C)=O)nc2c1CN(CCO)CC2 (stereo not drawn),11.5
19,CNc1nc2cn(CCc3ccc(F)cc3)c(=O)c-2c[nH]1,45.8
20,COc1cc(OC)cc(C2SCC(=O)Nc3ccsc32)c1 (stereo not drawn),3.68
21,O=C1[C@H]2CN(Cc3ccccc3)C[C@H]2CN1CCN1CCCC1,-55.3
22,Cn1ccc(C(=O)N2C[C@@H]3CN(CC4CC4)CCO[C@@H]3C2)n1,27.5

row,Compound,INHIBITION [%]
1,CC(=O)c1cccc(OCCCC(=O)N(C)CC(N)=O)c1,-25.1
2,O=C(O)C1(Cc2ccccc2Cl)CCN(c2ncccc2F)CC1,43.5
3,COCCn1ccc(NCc2scnc2C)n1,17.7
4,COCCC(=O)N1CCC2(CCN(Cc3cccc(F)c3)CC2)C1,49.7
5,CCc1nc(CN(C)C2CCN(CCc3ccncc3)C2)no1 (stereo not drawn),-12.2
6,CCOCC1CN(c2ncccn2)Cc2cnn(CC3CCOCC3)c21 (stereo not drawn),22.5
7,Cc1cccc(CN2C[C@H]3CCC[C@@]3(COCc3csc(C)n3)C2)n1,-28.2
8,Cn1nc(CNC(=O)c2cccc(C(F)(F)F)c2)c2c1CCOC2,15.9
9,COc1ccc(CNCc2c(C)nc3sc(C)cn23)c(OC)c1OC,64.6
10,Cc1cc(N)nc(SC2CCN(c3ccccc3F)C2=O)n1 (stereo not drawn),56.5
11,OCCNC1CSCCc2ccccc21 (stereo not drawn),-56.6
12,COc1ccc(-c2csc3c2c(N)nc(=O)n3CC(N)=O)cc1,58.2
13,COC[C@@H]1CCC[C@@]12CN(C(=O)N1CCCC1)CCO2,52.1
14,c1cnc(N2CCOCC3(CCCN(CC4CCOCC4)C3)C2)nc1 (stereo not drawn),-4.88
15,Cc1cc(C2CCCN2Cc2ccc(S(=O)(=O)N3CCCC3)o2)on1 (stereo not drawn),19.2
16,COc1cccc(Cn2ncnc2CCSC)c1,-32.9
17,CCc1nnc(CN2CCc3cnc(C)nc3C2)o1,-36.6
18,CC(C)[C@H]1CN(c2ccncc2)C[C@@H]1NS(=O)(=O)N(C)C,76.8
19,COC1COC2(CCN(Cc3ccccc3F)CC2)C1 (stereo not drawn),3.25
20,O=C(NCc1ccco1)[C@H]1C[C@@H]2CCN(c3cccc(F)c3)C[C@H]2O1,44.1
21,Cc1nnc(CN(Cc2ccc3c(c2)OCO3)C2CCCCC2)o1,-9.76
22,Cc1c(-c2cc(-c3cnn(C)c3C)n(CC(=O)NC3CC3)n2)cnn1C,45.4

row,Compound,INHIBITION [%]
1,Cn1nnnc1SCC1(O)CCCCC1,1.74
2,Cc1cc(NC(=O)C(C)Cn2cncn2)no1 (stereo not drawn),-1.445
3,Cc1cccc(CNCc2ccc(NC(=O)NC(C)C)cc2)c1,47.1
4,CC(C)CS(=O)(=O)N1C[C@@H]2C[C@H](C(=O)NCc3ccccc3)[C@H](C1)O2,9.48
5,Cc1nccn1-c1ccc(=O)n(CCNC(=O)c2c(F)cccc2Cl)n1,6.67
6,CC(Cc1ccccc1F)NC(=O)CCC1=NC(=C2N=CN=N2)NO1 (stereo not drawn),60.4
7,COCCC(=O)N1CCC(c2noc3nc(C)cc(C(F)(F)F)c23)CC1,38.1
8,Cc1noc(C)c1S(=O)(=O)N1CCC(n2cccn2)CC1,-25.4
9,Cc1nnc(N2CC[C@@]3(O)CCNC[C@H]3C2)c2ccccc12,25.8
10,CN(Cc1ccnc2ccccc12)C1CCS(=O)(=O)C1 (stereo not drawn),45.2
11,CCOCCNC(=O)CCC1CCCO1 (stereo not drawn),42.1
12,Cc1cc(C)n(C2CCN(c3ncnc4c3CCC4)C2)n1 (stereo not drawn),36.1
13,COc1cccc(S(=O)(=O)CCN2CCCCC2)c1,-11.1
14,Cc1cc(C)cc(-c2ccc(CC3(C(=O)O)CCOCC3)cc2)c1,61.4
15,O=C(c1ccoc1)N1CCC2(CC1)COC(COc1ccccn1)C2 (stereo not drawn),73.6
16,COc1cc(N2CC[C@@H](OC)[C@@H]2Cc2cnn(C)c2)ncn1,23.5
17,O=C(CCCn1cncn1)NC1(c2ccc(Cl)cc2)CCC1,61.3
18,CCOc1ccc(Cl)c(C(=O)NC)n1,49
19,CCOC(=O)CNC(=O)N1CCN(c2ncccn2)CC1,63.5
20,Cc1nnc(C2CCN(c3ccccc3)CC2)o1,16.5
21,Cc1cc(N2CCC(N(C)Cc3cc(=O)c(O)co3)CC2)nc(C)n1,28.7
22,CCS(=O)(=O)N1CCOCC2(CCN(c3ccccn3)C2)C1 (stereo not drawn),11.4

row,Compound,INHIBITION [%]
1,C[C@H](NS(C)(=O)=O)C(=O)NCc1cc(-c2ccco2)n[nH]1,2.6
2,Cn1cc(C2CC(=O)NC23CCN(C(=O)c2cccnc2)CC3)cn1 (stereo not drawn),33.4
3,Cc1nc(CN2CCc3ncnc(-c4ccc(F)cc4)c3CC2)cs1,15.4
4,O=C1COC2(CCN(Cc3ccncc3)CC2)CN1,-55
5,O=C(NCc1ccco1)[C@@H]1COC[C@H]2CN(c3ncc(F)cn3)C[C@H]21,3.88
6,O=C(CCn1ncc2c(Cl)cccc21)NCCCn1cccn1,-2.28
7,CCc1cnc(N2CCC3(CCN(Cc4cccc(C)c4)C3=O)C2)nc1 (stereo not drawn),60.5
8,Cc1ccc(CC(=O)N2CCCC2Cn2nc(C)cc2C)cn1 (stereo not drawn),33.7
9,Cn1ccnc1CN(CCCO)CC(F)(F)F,54.8
10,O=C(c1cnccn1)N1CCCC(Cc2cccc3ncccc23)C1 (stereo not drawn),70.8
11,CC(=O)N[C@@H]1CN(C(=O)c2cc3ccccc3[nH]2)C[C@H]1c1ccc(C)o1,61.2
12,Cc1nn(C)c(C)c1CN(C)CC1(O)CCCN(C)C1 (stereo not drawn),5.18
13,CCCn1ncc(CN(Cc2cccnc2)Cc2ccsc2)c1C,22.9
14,Cc1ccc(C)c(S(=O)(=O)CCNC2CCc3ncnn3C2)c1 (stereo not drawn),-21.9
15,CCC(=O)N1CCCN(c2cncc(-n3nc(C)cc3C)n2)CC1,13.2
16,COc1cccc(CNCCNS(=O)(=O)Cc2ccccc2)c1,30.2
17,COc1ccc(-c2nc(CN3CC(n4cc(C)cn4)C3)no2)cc1,90.1
18,COc1ccc2nnc(CCC(=O)NCc3cccn3C)n2n1,9.57
19,O=C(CN1CCOC(CNc2cccnn2)C1)NCc1ccccn1 (stereo not drawn),23.5
20,COCc1noc(CCC(=O)c2ccc3c(c2)OCCO3)n1,-41.4
21,Cc1ncc2c(n1)CN(CC(=O)NCCOc1ccccc1)CC2,-3.7
22,COc1cc(N2CCC3(CCCN(Cc4ccccn4)C3)C2)ncn1 (stereo not drawn),84.7

row,Compound,INHIBITION [%]
1,COc1ccccc1CNc1c(O)c(=O)c1=O,21.7
2,CNS(=O)(=O)CCCN(C)Cc1cc(C)ccc1OC,59.1
3,CN1CCOC[C@H]1c1nc(-c2ccccc2)c[nH]1,-23.1
4,Cc1cnn(CC2CN(CCCS(=O)(=O)N(C)C)CCO2)c1 (stereo not drawn),77.8
5,Cc1cc(CN2CCN(C(=O)NC(C)c3cccnc3)CC2)no1 (stereo not drawn),7.15
6,Cc1cc(C2CCCN2Cc2ccn(C)c(=O)c2)on1 (stereo not drawn),20.1
7,COCCNC(=O)NC(C)COc1ccc(F)cc1F (stereo not drawn),-2.48
8,C[C@H]1CN(c2ccccn2)C[C@@]12CCN(Cc1cccnc1)C2=O,48.4
9,Cc1n[nH]c(SCCNC2CCN(c3nc4ccccc4s3)CC2)n1,50.2
10,CC(C)OCCN1CCC(Nc2nccnc2C#N)CC1,33.1
11,O=C(N[C@@H]1c2ccccc2C[C@@H]1O)C1CCN(Cc2ccco2)CC1,48.4
12,Cc1noc(OCCOc2cccc(C#N)c2)n1,10.7
13,CCc1[nH]c2c(CNc3cncc(C(=O)N(C)C)n3)cc(F)cc2c1C,47.2
14,Fc1ccc(CN2C[C@@H]3OCCN(CC4CCCO4)[C@@H]3C2)cc1 (stereo partly drawn),68.4
15,Cc1c(F)cc(C(=O)O)cc1S(=O)(=O)Nc1ccc(C#N)cc1,14.55
16,Cc1nc(C)n(CC2CN(Cc3ccc4c(c3)OCCO4)CCO2)n1 (stereo not drawn),1.78
17,COC[C@H]1CCC[C@H]1Nc1ncnc2c1CCNCC2,-6.94
18,CCN1CC(C(=O)NCc2noc(Cc3ccccc3)n2)CCC1=O (stereo not drawn),17.6
19,COc1ccc(-n2cc3[nH]c(=O)n(C(C)C)n3c2=O)cc1,-12.5
20,Cc1ccccc1C(=O)NC(C)CN1CCOC1=O (stereo not drawn),39.3
